Results from PubChem BioAssay (EPA / NIEHS).
Results filed as inconclusive are left out. The source made the active and inactive calls. Rule for the calls, unless noted: active = hit-call score of the fitted dose curve at least 0.9, where 1 is the maximum; inconclusive = response in the unintended direction; inactive = score below 0.9.

Experiments:
[1] = target: Agonist Androgen Response Element (ARE), AR (gene 367) (UniProt P10275); assay: OT_AR_ARELUC_AG_1440: Odyssey Thera (OT) 24-hour CHO-K1 Luciferase Assay for Agonist Androgen Response Element (ARE) (AID 2283379)
In short: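 Seed CHO-K1 cells; dose compounds for 24 h; add D-luciferin plus ATP in PBS; read luminescence. Signal increase relative to vehicle defines agonist activity, with at least 3 replicate wells per sample.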

[2] = target: Estrogen receptor (Homo sapiens) (UniProt P03372); assay: OT_ERa_GFPERaERE_0480: Odyssey Thera (OT) 8-hour HeLa Transcription Induction Assay for Estrogen Receptor (AID 2283381; active = hit-call score of the fitted dose curve at least 0.9, where 1 is the maximum; inactive = score below 0.9)
In short: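 Cells (HeLa) receive compound; after 8 h, reporter fluorescence is imaged and quantified by high-content analysis. Gain-of-signal relative to DMSO gives the endpoint.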

[3] = target: Bile acid receptor (Homo sapiens) (UniProt Q96RI1); assay: OT_FXR_FXRSRC1_1440: Odyssey Thera (OT) 24-hour HEK293T Protein-Complementation Assay for Farnesoid X receptor/SRC-1 Co-activator (AID 2283384)
In short: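 Cell-based binding reporter: interaction of FXR with SRC-1 brings reporter fragments together, giving a fluorescence signal read 24 h after dosing of HEK293T cells.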

[4] = target: Retinoic acid receptor RXR-alpha (Homo sapiens) (UniProt P19793); assay: OT_NURR1_NURR1RXRa_1440: Odyssey Thera (OT) 24-hour HEK293T Protein Complementation Assay for Nurr1/retinoid X receptor (RXR) (AID 2283386)
In short: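 Measured as fluorescence from a reconstituted split reporter, this 24 h HEK293T complementation assay scores compound-induced gain of Nurr1/RXRα association relative to DMSO.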

[5] = target: Peroxisome proliferator-activated receptor gamma (Homo sapiens) (UniProt P37231); assay: OT_PPARg_PPARgSRC1_0480: Odyssey Thera (OT) 8-hour Protein-Complementation Assay for Peroxisome Proliferator-activated Receptor Gamma / SRC-1 Co-activator (AID 2283387)
In short: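 Split-YFP (IFP1/IFP2) PPARg/SRC-1 reporter, HEK293T, 37 °C, 5% CO2; 8 h compound; formaldehyde fix + Draq5; high-content imaging, N/C ratio, ≥350 cells/image, positive direction vs DMSO.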

[6] = target: Peroxisome proliferator-activated receptor gamma (Homo sapiens) (UniProt P37231); assay: OT_PPARg_PPARgSRC1_1440: Odyssey Thera (OT) 24-hour Protein-Complementation Assay for Peroxisome Proliferator-activated Receptor Gamma/ SRC-1 Co-activator (AID 2283388)
In short: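 HEK293T cells transiently transfected with PPARg and SRC-1 fused via (Gly4Ser)2 linker to split Venus YFP fragments (IFP1/IFP2) were dosed 24 h; fixed, Draq5-stained, imaged at 488/635 nm; nuclear/cytoplasmic fluorescence ratio scored versus DMSO baseline, gain-of-signal.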

[7] = target: Estrogen receptor beta (Homo sapiens) (UniProt Q92731); assay: OT_ER_ERbERb_1440: Odyssey Thera (OT) 24-hour HEK293T Protein-Complementation Assay for Estrogen Receptor-beta/-beta Homodimer (AID 2283380);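 note: fluorescence gain from ER beta LBD homodimer complementation read by laser scanning cytometry; scored as signal increase over DMSO baseline for both agonists and antagonists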
In short: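 HEK293T cells stably expressing human ER-beta LBD (aa 310-547) PCA homodimer pair, dosed 24 h; formaldehyde-fixed, Draq5-stained. Readout: increase in nuclear (agonist) or nuclear plus cytoplasmic (antagonist) fluorescence intensity versus DMSO, gain-of-signal fitting.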

[8] = target: Estrogen receptor (Homo sapiens) (UniProt P03372); assay: OT_ERa_GFPERaERE_0120: Odyssey Thera (OT) 2-hour HeLa Transcription Induction Assay for Estrogen Receptor (AID 2283382)
In short: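 Measures ESR1 pathway reporter gain-of-signal in HeLa cells after a 2-hour treatment, detected as fluorescent protein induction by microscopy, DMSO as baseline.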

[9] = target: Retinoic acid receptor RXR-alpha (Homo sapiens) (UniProt P19793); assay: OT_NURR1_NURR1RXRa_0480: Odyssey Thera (OT) 8-hour HEK293T Protein Complementation Assay for Nurr1/retinoid X receptor (RXR) (AID 2283385)
In short: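 Compounds are applied to HEK293T cells carrying Nurr1 and RXRα linked to reporter fragments. After 8 h, fluorescence intensity reports heterodimer formation, with DMSO as baseline.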

[10] = target: mouse Estrogen Receptor alpha (Era), Esr1 (gene 13982) (UniProt P19785); assay: NVS_NR_mERa: NovaScreen (NVS) Nuclear Receptor Binding Assay for mouse Estrogen Receptor alpha (Era) (AID 2283378);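 note: hit means loss of bound radioligand signal relative to DMSO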
In short: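 Cell-free radioligand binding with extracted mouse Era protein; competitive displacement of radiolabelled ligand, read by filter-based scintillation counting 18 hours after dosing. Loss of signal versus DMSO baseline taken as binding; single screening concentration 25 uM, actives followed in concentration series.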

[11] = target: Bile acid receptor (Homo sapiens) (UniProt Q96RI1); assay: OT_FXR_FXRSRC1_0480: Odyssey Thera (OT) 8-hour HEK293T Protein-Complementation Assay for Farnesoid X receptor/SRC-1 Co-activator (AID 2283383)
In short: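 Co-activator recruitment to FXR was measured in living HEK293T cells, where interaction of the two fused partners restored an active fluorescent reporter. Signal gain after 8 h treatment was referenced to DMSO.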

[12] = CEETOX_H295R_11DCORT: CeeTox H295R High-throughput Steroidogenesis Assay for 11-Deoxycortisol (11DCORT) (AID 2283432; active = hit-call score of the fitted dose curve at least 0.9, where 1 is the maximum; inactive = score below 0.9;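 note: 11-deoxycortisol secreted into the medium measured by LC-MS/MS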); settings: actives raise or lower the signal
In short: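 Steroidogenesis in human H295R cells: 48 h chemical exposure after forskolin priming, 11-deoxycortisol measured by LC-MS/MS.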

[13] = CEETOX_H295R_OHPREG: CeeTox H295R High-throughput Steroidogenesis Assay for OH-Pregnenolone (OHPREG) (AID 2283434; active = hit-call score of the fitted dose curve at least 0.9, where 1 is the maximum; inactive = score below 0.9); settings: actives raise or lower the signal
In short: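 Human adrenal H295R cells were prestimulated 48 h with 10 uM forskolin, then exposed 48 h to chemical in 0.1% DMSO. Medium 17alpha-hydroxypregnenolone was quantified by HPLC-MS/MS after MTBE extraction; bidirectional fitting versus DMSO baseline.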

[14] = CEETOX_H295R_OHPROG: CeeTox H295R High-throughput Steroidogenesis Assay for OH-Progesterone (OHPROG) (AID 2283435; active = hit-call score of the fitted dose curve at least 0.9, where 1 is the maximum; inactive = score below 0.9;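 note: 17alpha-hydroxyprogesterone secreted into medium measured by HPLC-MS/MS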); settings: actives raise or lower the signal
In short: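 Secreted 17alpha-hydroxyprogesterone is read by tandem MS from media of forskolin-primed H295R cells dosed with chemical for 48 h. Activity is fitted in both directions against DMSO baseline; cytotoxic concentrations are re-tested diluted.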

[15] = CEETOX_H295R_CORTIC: CeeTox H295R High-throughput Steroidogenesis Assay for Corticosterone (CORTIC) (AID 2283437; active = hit-call score of the fitted dose curve at least 0.9, where 1 is the maximum; inactive = score below 0.9;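 note: corticosterone secreted into medium quantified by mass spectrometry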); settings: actives raise or lower the signal
In short: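 H295R cells were prestimulated 48 h with 10 uM forskolin, then exposed 48 h to test chemical in 0.1% DMSO. Medium corticosterone was MTBE-extracted and quantified by HPLC-MS/MS; bidirectional fit versus DMSO baseline.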

[16] = CEETOX_H295R_CORTISOL: CeeTox H295R High-throughput Steroidogenesis Assay for Cortisol (AID 2283438; active = hit-call score of the fitted dose curve at least 0.9, where 1 is the maximum; inactive = score below 0.9;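 note: cortisol secreted into medium quantified by LC-MS/MS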); settings: actives raise or lower the signal
In short: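 Human adrenocortical H295R cells (passage ≤10) received test chemicals for 48 h after forskolin priming. Secreted cortisol was measured by LC-MS/MS.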

Estrogen receptor (Homo sapiens), sequence (P03372 whole entry, looked up): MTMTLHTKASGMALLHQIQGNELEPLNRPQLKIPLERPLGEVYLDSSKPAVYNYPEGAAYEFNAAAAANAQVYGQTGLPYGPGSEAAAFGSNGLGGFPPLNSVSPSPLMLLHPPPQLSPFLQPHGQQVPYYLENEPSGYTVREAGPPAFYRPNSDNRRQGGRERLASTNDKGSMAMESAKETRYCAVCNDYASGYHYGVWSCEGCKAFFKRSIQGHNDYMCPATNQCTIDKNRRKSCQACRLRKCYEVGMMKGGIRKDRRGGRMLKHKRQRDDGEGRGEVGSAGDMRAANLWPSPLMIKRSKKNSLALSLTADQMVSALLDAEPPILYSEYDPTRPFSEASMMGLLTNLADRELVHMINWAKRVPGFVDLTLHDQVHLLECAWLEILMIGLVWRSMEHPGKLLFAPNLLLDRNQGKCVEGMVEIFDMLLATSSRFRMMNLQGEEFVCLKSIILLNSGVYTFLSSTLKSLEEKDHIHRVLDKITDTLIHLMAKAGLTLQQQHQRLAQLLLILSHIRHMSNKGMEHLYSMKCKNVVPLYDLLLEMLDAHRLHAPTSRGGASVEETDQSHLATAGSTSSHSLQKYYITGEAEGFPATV
mouse Estrogen Receptor alpha (Era), Esr1 (gene 13982), sequence (P19785 whole entry, looked up): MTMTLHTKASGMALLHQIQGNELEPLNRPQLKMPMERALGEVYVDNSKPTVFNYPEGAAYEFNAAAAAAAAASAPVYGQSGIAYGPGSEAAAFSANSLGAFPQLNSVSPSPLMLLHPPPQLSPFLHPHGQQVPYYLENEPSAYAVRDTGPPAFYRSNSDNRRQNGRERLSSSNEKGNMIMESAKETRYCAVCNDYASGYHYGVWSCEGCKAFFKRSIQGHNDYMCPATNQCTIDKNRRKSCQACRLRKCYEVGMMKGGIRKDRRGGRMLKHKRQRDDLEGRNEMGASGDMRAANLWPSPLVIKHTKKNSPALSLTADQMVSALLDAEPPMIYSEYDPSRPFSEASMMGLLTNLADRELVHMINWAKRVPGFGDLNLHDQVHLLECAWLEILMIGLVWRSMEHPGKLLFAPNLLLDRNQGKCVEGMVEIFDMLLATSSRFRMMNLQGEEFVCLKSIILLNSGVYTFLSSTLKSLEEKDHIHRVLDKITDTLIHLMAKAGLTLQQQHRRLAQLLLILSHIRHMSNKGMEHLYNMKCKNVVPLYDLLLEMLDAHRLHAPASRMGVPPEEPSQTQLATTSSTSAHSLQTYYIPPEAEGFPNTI
Estrogen receptor beta (Homo sapiens), sequence (Q92731 whole entry, looked up, the tested form may be a part): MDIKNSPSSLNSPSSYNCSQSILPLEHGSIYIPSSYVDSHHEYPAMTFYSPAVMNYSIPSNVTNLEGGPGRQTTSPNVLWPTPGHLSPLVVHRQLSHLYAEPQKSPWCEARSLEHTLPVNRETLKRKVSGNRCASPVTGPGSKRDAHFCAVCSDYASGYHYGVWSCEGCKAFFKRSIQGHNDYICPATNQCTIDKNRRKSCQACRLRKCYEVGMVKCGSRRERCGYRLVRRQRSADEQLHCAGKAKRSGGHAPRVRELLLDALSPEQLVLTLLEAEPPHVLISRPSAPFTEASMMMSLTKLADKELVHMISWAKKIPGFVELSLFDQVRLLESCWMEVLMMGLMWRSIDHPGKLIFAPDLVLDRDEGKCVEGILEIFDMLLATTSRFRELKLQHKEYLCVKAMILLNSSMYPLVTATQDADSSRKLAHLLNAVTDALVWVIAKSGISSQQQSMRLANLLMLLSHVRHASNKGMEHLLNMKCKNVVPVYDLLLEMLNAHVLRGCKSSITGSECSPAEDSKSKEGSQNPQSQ
Bile acid receptor (Homo sapiens), sequence (Q96RI1 whole entry, looked up, the tested form may be a part): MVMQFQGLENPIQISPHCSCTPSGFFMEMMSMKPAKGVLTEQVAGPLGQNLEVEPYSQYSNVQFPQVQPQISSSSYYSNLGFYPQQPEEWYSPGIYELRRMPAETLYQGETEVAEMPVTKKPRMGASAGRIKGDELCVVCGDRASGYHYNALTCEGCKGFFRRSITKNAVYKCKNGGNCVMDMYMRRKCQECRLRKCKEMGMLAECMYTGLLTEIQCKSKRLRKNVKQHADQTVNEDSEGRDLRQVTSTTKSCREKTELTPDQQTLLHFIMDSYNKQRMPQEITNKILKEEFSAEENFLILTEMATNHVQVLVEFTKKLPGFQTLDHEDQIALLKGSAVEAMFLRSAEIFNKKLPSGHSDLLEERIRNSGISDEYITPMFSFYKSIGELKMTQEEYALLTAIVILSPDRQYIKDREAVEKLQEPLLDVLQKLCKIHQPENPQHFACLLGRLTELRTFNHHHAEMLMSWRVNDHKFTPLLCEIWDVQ
Agonist Androgen Response Element (ARE), AR (gene 367), sequence (P10275 whole entry, looked up): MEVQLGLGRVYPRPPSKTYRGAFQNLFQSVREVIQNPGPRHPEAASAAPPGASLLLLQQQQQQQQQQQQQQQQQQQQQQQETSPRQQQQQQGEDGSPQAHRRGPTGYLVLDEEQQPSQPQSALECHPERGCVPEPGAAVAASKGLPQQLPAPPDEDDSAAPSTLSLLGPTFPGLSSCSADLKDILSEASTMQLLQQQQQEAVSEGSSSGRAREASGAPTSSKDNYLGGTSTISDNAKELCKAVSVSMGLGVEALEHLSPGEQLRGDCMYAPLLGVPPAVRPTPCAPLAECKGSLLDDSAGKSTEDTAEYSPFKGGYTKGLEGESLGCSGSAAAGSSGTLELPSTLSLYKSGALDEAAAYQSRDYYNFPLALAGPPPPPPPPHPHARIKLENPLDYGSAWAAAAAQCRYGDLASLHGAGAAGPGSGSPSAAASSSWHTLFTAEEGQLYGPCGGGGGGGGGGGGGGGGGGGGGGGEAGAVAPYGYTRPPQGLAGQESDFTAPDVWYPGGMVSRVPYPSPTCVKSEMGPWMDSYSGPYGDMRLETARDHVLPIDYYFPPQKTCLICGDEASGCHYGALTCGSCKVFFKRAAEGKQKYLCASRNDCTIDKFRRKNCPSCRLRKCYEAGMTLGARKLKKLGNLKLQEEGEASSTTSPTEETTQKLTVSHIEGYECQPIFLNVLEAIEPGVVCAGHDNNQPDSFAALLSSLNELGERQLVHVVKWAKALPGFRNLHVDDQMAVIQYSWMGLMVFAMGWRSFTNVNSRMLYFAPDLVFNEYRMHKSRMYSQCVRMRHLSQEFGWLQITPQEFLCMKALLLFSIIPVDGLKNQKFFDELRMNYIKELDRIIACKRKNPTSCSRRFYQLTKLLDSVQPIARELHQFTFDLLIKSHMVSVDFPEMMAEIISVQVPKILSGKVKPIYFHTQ
Retinoic acid receptor RXR-alpha (Homo sapiens), sequence (P19793 whole entry, looked up, the tested form may be a part): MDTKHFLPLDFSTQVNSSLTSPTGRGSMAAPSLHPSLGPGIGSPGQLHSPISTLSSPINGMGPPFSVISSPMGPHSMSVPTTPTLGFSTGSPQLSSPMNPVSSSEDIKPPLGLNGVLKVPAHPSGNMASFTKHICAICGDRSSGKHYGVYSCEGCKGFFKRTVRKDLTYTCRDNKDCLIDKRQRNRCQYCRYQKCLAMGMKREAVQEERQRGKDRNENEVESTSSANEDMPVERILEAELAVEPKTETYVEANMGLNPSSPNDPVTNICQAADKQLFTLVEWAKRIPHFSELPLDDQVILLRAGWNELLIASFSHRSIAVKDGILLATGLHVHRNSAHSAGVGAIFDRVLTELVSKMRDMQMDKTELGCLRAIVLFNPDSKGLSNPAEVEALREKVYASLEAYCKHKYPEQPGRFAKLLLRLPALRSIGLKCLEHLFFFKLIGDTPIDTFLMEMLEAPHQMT
Peroxisome proliferator-activated receptor gamma (Homo sapiens), sequence (P37231 whole entry, looked up, the tested form may be a part): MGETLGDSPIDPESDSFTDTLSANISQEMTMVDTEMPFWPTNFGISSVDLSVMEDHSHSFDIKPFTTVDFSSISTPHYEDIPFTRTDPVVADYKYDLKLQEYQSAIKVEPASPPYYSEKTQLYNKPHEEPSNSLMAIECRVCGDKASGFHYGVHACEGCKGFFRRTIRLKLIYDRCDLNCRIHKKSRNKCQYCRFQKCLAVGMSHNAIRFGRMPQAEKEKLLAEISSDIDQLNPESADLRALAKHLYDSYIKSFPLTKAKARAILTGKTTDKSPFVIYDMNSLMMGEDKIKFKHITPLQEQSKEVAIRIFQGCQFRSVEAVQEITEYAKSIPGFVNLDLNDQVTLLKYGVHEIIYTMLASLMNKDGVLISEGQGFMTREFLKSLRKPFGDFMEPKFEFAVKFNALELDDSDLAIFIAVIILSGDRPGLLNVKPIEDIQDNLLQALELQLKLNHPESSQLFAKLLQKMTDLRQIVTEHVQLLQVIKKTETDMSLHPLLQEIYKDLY

CCC1(c2ccc(N)cc2)CCC(=O)NC1=O (centres undefined)
outcome [1]: inactive | outcome [2]: inactive | outcome [3]: inactive | outcome [4]: inactive | outcome [5]: inactive | outcome [6]: inactive

CC(C#N)CCC#N (centres undefined)
outcome [7]: inactive | outcome [2]: inactive | outcome [8]: inactive | outcome [4]: inactive | outcome [5]: inactive | outcome [6]: inactive

Cc1ccccc1C(=O)Nc1cccc(OC(C)C)c1
outcome [1]: inactive | outcome [7]: inactive | outcome [2]: inactive | outcome [8]: inactive | outcome [9]: inactive | outcome [5]: inactive | outcome [6]: inactive

Cl/C=C/Cl
outcome [10]: inactive | outcome [2]: inactive | outcome [9]: inactive | outcome [4]: inactive

CCC[CH2][Sn]([CH2]CCC)([CH2]CCC)[O]C(=O)c1ccccc1
outcome [10]: inactive | outcome [2]: inactive | outcome [4]: inactive | outcome [5]: inactive | AC50 [6]: 0.0331 µM (active)

CC(C)C1CCC(Cc2ccc(Cl)cc2)C1(O)Cn1cncn1 (centres undefined)
outcome [7]: inactive | outcome [2]: inactive | AC50 [8]: 90.2 µM (active) | AC50 [3]: 11.2 µM (active) | outcome [5]: inactive | outcome [6]: inactive

C=C(C)C#N
outcome [7]: inactive | outcome [2]: inactive | outcome [8]: inactive | outcome [11]: inactive | outcome [4]: inactive

COP(=O)(OC)OC
outcome [1]: inactive | outcome [2]: inactive | outcome [8]: inactive | outcome [11]: inactive | outcome [3]: inactive | outcome [9]: inactive | outcome [4]: inactive | outcome [5]: inactive | outcome [6]: inactive

Cc1ccc2ccccc2c1C
outcome [1]: inactive | outcome [7]: inactive | outcome [2]: inactive | outcome [8]: inactive | outcome [5]: inactive | outcome [6]: inactive

ClC1(Cl)C2(Cl)C3(Cl)C4(Cl)C(Cl)(Cl)C5(Cl)C3(Cl)C1(Cl)C5(Cl)C24Cl (centres undefined)
outcome [1]: inactive | outcome [2]: inactive | outcome [8]: inactive | outcome [11]: inactive | outcome [3]: inactive | outcome [9]: inactive | outcome [4]: inactive | outcome [5]: inactive | outcome [6]: inactive

C=CC#N
outcome [10]: inactive | outcome [7]: inactive | outcome [2]: inactive | outcome [9]: inactive | outcome [5]: inactive | outcome [6]: inactive

C[C@]12CC[C@H](O)CC1=CC[C@@H]1[C@@H]2CC[C@]2(C)C(=O)CC[C@@H]12
AC50 [10]: 2.17 µM (active) | AC50 [7]: 3.34 µM (active) | outcome [9]: inactive | outcome [4]: inactive | outcome [6]: inactive | AC50 [12]: 41.1 µM (active) | AC50 [13]: 14.1 µM (active) | AC50 [14]: 1.13 µM (active) | outcome [15]: inactive | AC50 [16]: 7.72 µM (active)
